# DUX4 inh: DUX4-mediated transcription inhibition; 293T-iDUX4 ZSCAN4-Gaussia luciferase reporter, 24 h; active compounds read low; activity change, negative = inhibition, % (test concentration not listed); 37,000 compounds, 0.8% hits;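 active means mean inhibition of at least 10% in the main channel, exceeding the control channel by a set limit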;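 further: 0% = median of neutral control wells and -100% = median of positive control wells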
# Active calls of the source: *; ! = not confirmed by another sample. This is one part of a sample in which hits are shown more often than they occur.
SMILES,DUX4 inh
COc1ccccc1-c1ccc(C2[C@@H]3CN(Cc4cccc(F)c4)C[C@H]2N3)cc1 (some centres not stated),-48*
Cc1ccccc1CN(C)C[C@H]1OCc2cn(nn2)CCCC(=O)N([C@H](C)CO)C[C@H]1C,-2
C[C@@H]1CN([C@@H](C)CO)C(=O)c2ccccc2-c2ccccc2CO[C@@H]1CN(C)Cc1cccc(C(F)(F)F)c1,-63*
O=C(C[C@@H]1C[C@@H]2c3cc(NC(=O)Cc4ccncc4)ccc3O[C@@H]2[C@@H](CO)O1)NCc1cccc(F)c1,-5
O=C(c1ccccc1)N1CC[C@@H]2[C@@H](CO)Nc3ccc(C#Cc4cccc(F)c4)cc3[C@@H]21,-43*
COc1cc(CN2CC3(CCN(C(=O)NC(C)C)CC3)c3c(n(C)c4cc(OC)ccc34)[C@H]2CO)cc(OC)c1,1
COc1ccccc1CN(C)C[C@H]1OCc2ccccc2-c2c(n(C)c3ccccc23)C(=O)N([C@H](C)CO)C[C@H]1C,-3
C[C@H](CO)N1C[C@H](C)[C@@H](CN(C)S(=O)(=O)c2cccc(C#N)c2)OCc2ccccc2-c2c(n(C)c3ccccc23)C1=O,9
COc1ccccc1C(=O)N1C[C@@H]2[C@H](c3ccccc31)[C@@H](CO)N2C(=O)Nc1ccccc1,0
C[C@H](CO)N1C[C@H](C)[C@@H](CN(C)Cc2ccc(C(=O)Nc3ccccc3N)cc2)OCc2cnnn2CCCC1=O,-20*
COc1ccc2c3c(n(C)c2c1)[C@H](CO)N(CC1CC1)CC31CN(C(=O)c2ccc(F)cc2)C1,-37*
CS(=O)(=O)N1CC(=O)N2[C@H](CO)[C@H](c3ccc(C#Cc4ccccc4)cc3)[C@@H]2C1,0
COc1ccc(C(=O)Nc2ccc3c(c2)C(=O)N(C)C[C@H](OC)[C@@H](C)CN(C)[C@@H](C)CO3)cc1,5
Cc1cccc(-c2ccc(C3[C@H]4CNC[C@@H]3N4Cc3cccc(F)c3)cc2)c1 (some centres not stated),8
O=C(NC1CCC1)[C@H]1[C@H](CO)[C@H]2Cn3c(cccc3=O)[C@H]2N1CCc1ccccc1,20
CN1c2ccc(-c3ccccc3F)cc2[C@@H]2[C@@H](CCN2C(=O)c2ccccn2)[C@H]1CO,4
OC[C@@H]1[C@@H](c2ccc(/C=C/c3ccccc3)cc2)[C@@H]2CN(Cc3cncnc3)CCCCN12,0
CC(C)CC#Cc1ccc([C@H]2[C@H](CO)N3CCCCN(S(=O)(=O)Cc4ccccc4)C[C@@H]23)cc1,2
COCC#Cc1ccc([C@H]2[C@@H](CO)N3CCCCN(S(=O)(=O)c4ccc(OC)cc4)C[C@H]23)cc1,3
CN(C)C(=O)c1ccc(-c2ccc([C@@H]3[C@@H](CO)N4CCCCN(CCC(F)(F)F)C[C@@H]34)cc2)cc1,11
O=C(N[C@H]1CC[C@@H](CCn2cc(-c3ccccc3)nn2)O[C@@H]1CO)c1ccccc1F,7
COc1ccccc1NC(=O)N[C@@H]1C=C[C@H](CC(=O)N[C@@H](C)c2ccccc2)O[C@@H]1CO,0
N[C@H]1CC[C@H](CCn2cc(-c3ccccn3)nn2)O[C@@H]1CO,2
O=S(=O)(Cc1ccccc1)N1CCCCN2[C@@H](CO)[C@@H](c3ccc(-c4cccnc4)cc3)[C@@H]2C1,-8
COc1ccccc1C#Cc1ccc2c(c1)[C@@H]1[C@@H](CCN1C(=O)c1ccncc1)[C@@H](CO)N2,-9
SMILES,DUX4 inh
C[C@H](CO)N1C[C@H](C)[C@@H](CN(C)Cc2ccc(C(F)(F)F)cc2)OCc2cnnn2CCCC1=O,6
COc1cccc(-c2ccc3c(c2)[C@@H]2[C@@H](CCN2C(=O)C2CCOCC2)[C@@H](CO)N3)c1,-3
COc1ccc2c3c([nH]c2c1)[C@H](CO)N(C(=O)c1ccccn1)CC31CCN(C(=O)C2CC2)CC1,17
CN(C)CC(=O)N1CC(=O)N2[C@@H](CO)[C@H](c3ccc(/C=C/c4ccccc4)cc3)[C@@H]2C1,6
C[C@H](CO)N1C[C@H](C)[C@@H](CN(C)C(=O)NC2CCCCC2)Oc2ccc(NS(=O)(=O)c3cn(C)cn3)cc2CC1=O,-3
C[C@H]1CN([C@@H](C)CO)C(=O)c2cc(C3=CCCC3)cnc2O[C@@H]1CN(C)Cc1cccc(F)c1,0
COc1ccc2c3c(n(C)c2c1)[C@H](CO)N(C)CC31CN(C(=O)c2cccnc2)C1,10
COc1cccc(C#Cc2ccc3c(c2)[C@@H]2[C@@H](CCN2C(=O)c2ccc(F)cc2)[C@@H](CO)N3)c1,6
OC[C@H]1[C@@H](c2ccc(C#Cc3cccnc3)cc2)[C@@H]2CN(Cc3ccccc3F)CCCCN12,-51*

# Source: PubChem (Broad Institute)
